In the supplement of paper PMC11732987, “Enantioselective OTUD7B fragment discovery through chemoproteomics screening and high-throughput optimisation” (Communications Chemistry, 2025):
Unmarked numbers belong to inactive results.

Experiments:
Assay in all cases: log2 ratio of Biotin-Ahx-Ub-VS probe labelling (fragment/DMSO); higher = less target engagement (more negative = stronger competition), active = hit call of the paper (q ≤ 0.05, log2 ratio ≤ -1)
Conditions in all cases: compound concentration: 200 uM; treatment time: 3 h
UniProt O00507 = molecular target: UniProt O00507
Method in brief: (§1)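 HEK293T lysate (495 µg per sample, in Tris/CHAPS/IGEPAL buffer with protease inhibitors) was exposed in triplicate for 3 h to fragment at 200 µM or to vehicle, then to Biotin-Ahx-Ub-VS at 0.5 µM final for 1 h. Labelled DUBs were enriched on NeutrAvidin, digested with LysC and trypsin, and analysed by diaPASEF LC-MS/MS. Spectronaut label-free quantities were normalised to the global median, and values are average log2 ratios of fragment over vehicle from an unpaired t-test. Only proteins with ≥2 unique peptides were used.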

UniProt P51784 = molecular target: UniProt P51784
Method in brief: as §1

UniProt Q5T2D3 = molecular target: T1, UniProt Q5T2D3
T1 sequence (whole entry): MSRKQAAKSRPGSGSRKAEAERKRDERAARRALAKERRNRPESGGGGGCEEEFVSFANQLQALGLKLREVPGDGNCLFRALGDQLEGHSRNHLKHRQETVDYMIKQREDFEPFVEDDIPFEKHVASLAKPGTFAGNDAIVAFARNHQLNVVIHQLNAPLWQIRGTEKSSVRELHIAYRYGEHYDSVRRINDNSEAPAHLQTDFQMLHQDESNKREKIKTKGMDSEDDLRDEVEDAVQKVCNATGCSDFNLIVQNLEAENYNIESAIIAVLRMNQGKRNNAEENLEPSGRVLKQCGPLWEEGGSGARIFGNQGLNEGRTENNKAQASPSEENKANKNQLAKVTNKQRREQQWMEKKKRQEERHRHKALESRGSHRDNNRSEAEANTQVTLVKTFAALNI
Method in brief: as §1

UniProt Q8TE49 = molecular target: T2, UniProt Q8TE49
T2 sequence (whole entry): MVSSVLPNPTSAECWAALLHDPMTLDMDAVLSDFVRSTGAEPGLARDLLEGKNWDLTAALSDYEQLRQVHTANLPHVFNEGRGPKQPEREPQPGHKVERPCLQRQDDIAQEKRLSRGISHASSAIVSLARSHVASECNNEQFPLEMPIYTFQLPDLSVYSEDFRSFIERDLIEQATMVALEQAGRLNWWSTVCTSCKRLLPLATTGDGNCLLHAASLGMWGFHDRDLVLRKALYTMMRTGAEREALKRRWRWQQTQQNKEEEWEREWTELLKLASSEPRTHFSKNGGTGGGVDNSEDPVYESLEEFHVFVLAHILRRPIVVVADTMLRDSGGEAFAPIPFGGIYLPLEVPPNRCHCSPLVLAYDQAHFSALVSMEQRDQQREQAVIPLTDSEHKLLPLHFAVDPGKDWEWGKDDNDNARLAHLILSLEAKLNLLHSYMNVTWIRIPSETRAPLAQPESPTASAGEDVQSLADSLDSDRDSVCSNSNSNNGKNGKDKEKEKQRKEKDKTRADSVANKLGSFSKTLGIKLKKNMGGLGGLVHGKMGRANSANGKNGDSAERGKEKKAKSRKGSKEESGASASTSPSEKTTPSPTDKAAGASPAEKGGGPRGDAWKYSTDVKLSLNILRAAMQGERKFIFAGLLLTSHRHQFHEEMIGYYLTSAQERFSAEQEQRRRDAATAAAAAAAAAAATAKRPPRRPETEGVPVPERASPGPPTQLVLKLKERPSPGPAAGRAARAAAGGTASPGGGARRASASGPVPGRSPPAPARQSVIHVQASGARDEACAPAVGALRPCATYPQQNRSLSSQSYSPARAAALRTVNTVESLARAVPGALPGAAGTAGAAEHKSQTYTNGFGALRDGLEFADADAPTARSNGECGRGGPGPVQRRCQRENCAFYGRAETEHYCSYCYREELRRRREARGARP
Method in brief: as §1

UniProt Q9P2H5 = molecular target: T3, UniProt Q9P2H5
T3 sequence (whole entry): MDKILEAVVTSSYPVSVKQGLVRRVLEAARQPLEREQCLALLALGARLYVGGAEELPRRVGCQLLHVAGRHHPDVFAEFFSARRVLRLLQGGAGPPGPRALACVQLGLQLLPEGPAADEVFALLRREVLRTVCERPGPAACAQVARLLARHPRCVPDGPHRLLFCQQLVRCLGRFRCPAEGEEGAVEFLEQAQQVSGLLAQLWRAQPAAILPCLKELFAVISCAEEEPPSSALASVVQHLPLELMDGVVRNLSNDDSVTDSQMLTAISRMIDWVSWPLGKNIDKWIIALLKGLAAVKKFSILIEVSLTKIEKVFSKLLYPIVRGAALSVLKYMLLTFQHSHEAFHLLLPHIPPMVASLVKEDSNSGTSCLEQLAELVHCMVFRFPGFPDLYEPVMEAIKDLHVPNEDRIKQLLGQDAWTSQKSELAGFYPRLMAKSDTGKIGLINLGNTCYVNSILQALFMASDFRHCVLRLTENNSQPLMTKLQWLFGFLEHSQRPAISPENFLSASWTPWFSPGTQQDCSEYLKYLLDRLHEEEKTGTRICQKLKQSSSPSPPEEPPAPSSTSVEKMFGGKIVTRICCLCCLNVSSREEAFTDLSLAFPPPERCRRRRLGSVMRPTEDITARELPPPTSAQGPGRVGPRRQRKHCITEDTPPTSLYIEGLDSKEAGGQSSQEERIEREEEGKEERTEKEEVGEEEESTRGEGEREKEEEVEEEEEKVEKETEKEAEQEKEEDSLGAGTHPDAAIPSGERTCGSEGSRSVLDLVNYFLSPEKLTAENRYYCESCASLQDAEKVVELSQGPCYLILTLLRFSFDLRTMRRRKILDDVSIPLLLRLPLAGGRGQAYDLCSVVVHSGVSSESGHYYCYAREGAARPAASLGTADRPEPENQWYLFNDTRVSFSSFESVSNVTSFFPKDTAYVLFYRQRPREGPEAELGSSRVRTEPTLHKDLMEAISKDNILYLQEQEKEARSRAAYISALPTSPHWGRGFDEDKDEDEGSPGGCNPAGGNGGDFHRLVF
Method in brief: as §1

UniProt Q9UGI0 = molecular target: T4, UniProt Q9UGI0
T4 sequence (whole entry): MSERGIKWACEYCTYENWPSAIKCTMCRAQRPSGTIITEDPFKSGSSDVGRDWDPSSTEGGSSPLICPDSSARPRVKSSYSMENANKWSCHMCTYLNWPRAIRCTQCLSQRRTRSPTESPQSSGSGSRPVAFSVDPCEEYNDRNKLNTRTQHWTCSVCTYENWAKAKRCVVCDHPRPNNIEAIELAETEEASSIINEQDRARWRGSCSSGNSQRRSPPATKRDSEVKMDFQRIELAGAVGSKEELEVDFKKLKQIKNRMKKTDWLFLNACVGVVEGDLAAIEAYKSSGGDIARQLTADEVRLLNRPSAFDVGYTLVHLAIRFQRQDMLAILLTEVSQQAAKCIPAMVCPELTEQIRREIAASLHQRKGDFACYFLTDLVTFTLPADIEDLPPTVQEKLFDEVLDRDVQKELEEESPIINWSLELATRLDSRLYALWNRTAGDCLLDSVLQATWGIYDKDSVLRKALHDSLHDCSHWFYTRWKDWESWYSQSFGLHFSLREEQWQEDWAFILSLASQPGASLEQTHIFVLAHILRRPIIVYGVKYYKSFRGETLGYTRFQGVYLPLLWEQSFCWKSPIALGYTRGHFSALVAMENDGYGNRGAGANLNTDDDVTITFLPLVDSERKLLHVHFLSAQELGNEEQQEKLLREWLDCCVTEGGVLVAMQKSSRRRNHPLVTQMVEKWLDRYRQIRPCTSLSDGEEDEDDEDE
Method in brief: as §1

YOD1 = molecular target: T5, YOD1 (UniProt Q5VVQ6)
T5 sequence (whole entry): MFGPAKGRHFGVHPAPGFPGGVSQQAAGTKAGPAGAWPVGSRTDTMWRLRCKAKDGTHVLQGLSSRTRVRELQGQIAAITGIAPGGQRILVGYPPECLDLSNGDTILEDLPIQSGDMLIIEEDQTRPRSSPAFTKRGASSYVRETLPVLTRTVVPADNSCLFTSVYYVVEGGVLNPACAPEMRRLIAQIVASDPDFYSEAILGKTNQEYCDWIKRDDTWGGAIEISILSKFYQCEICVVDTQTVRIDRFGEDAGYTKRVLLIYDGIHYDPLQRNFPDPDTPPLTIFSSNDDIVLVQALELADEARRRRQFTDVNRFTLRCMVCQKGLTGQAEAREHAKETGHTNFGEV
Method in brief: as §1

Sequence of UniProt P51784 (P51784 whole entry): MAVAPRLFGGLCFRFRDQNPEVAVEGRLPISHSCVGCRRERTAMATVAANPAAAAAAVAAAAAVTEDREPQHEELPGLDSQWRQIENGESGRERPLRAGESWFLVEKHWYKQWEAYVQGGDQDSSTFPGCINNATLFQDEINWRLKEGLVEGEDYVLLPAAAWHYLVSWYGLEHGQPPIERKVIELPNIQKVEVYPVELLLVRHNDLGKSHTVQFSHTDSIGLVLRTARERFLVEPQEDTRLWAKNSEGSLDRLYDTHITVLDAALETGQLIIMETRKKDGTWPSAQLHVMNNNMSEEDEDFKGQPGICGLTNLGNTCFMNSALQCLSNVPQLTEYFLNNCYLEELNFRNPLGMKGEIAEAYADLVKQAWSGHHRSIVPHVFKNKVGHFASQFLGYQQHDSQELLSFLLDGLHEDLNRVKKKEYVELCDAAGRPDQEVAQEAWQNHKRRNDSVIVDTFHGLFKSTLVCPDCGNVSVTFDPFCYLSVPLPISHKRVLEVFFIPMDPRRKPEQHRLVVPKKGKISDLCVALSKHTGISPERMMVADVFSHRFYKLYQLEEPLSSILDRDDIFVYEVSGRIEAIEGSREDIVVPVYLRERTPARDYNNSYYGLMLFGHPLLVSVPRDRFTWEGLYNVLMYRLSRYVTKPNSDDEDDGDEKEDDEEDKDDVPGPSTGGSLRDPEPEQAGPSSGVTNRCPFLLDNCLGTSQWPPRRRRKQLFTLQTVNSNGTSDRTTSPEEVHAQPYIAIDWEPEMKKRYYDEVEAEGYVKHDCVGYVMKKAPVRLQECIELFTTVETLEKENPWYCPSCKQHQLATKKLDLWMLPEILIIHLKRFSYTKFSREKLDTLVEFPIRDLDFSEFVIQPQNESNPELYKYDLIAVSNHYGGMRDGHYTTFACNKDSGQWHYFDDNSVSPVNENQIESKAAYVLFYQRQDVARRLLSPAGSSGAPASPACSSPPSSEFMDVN
Sequence of UniProt O00507 (O00507 whole entry, the tested form may be a part): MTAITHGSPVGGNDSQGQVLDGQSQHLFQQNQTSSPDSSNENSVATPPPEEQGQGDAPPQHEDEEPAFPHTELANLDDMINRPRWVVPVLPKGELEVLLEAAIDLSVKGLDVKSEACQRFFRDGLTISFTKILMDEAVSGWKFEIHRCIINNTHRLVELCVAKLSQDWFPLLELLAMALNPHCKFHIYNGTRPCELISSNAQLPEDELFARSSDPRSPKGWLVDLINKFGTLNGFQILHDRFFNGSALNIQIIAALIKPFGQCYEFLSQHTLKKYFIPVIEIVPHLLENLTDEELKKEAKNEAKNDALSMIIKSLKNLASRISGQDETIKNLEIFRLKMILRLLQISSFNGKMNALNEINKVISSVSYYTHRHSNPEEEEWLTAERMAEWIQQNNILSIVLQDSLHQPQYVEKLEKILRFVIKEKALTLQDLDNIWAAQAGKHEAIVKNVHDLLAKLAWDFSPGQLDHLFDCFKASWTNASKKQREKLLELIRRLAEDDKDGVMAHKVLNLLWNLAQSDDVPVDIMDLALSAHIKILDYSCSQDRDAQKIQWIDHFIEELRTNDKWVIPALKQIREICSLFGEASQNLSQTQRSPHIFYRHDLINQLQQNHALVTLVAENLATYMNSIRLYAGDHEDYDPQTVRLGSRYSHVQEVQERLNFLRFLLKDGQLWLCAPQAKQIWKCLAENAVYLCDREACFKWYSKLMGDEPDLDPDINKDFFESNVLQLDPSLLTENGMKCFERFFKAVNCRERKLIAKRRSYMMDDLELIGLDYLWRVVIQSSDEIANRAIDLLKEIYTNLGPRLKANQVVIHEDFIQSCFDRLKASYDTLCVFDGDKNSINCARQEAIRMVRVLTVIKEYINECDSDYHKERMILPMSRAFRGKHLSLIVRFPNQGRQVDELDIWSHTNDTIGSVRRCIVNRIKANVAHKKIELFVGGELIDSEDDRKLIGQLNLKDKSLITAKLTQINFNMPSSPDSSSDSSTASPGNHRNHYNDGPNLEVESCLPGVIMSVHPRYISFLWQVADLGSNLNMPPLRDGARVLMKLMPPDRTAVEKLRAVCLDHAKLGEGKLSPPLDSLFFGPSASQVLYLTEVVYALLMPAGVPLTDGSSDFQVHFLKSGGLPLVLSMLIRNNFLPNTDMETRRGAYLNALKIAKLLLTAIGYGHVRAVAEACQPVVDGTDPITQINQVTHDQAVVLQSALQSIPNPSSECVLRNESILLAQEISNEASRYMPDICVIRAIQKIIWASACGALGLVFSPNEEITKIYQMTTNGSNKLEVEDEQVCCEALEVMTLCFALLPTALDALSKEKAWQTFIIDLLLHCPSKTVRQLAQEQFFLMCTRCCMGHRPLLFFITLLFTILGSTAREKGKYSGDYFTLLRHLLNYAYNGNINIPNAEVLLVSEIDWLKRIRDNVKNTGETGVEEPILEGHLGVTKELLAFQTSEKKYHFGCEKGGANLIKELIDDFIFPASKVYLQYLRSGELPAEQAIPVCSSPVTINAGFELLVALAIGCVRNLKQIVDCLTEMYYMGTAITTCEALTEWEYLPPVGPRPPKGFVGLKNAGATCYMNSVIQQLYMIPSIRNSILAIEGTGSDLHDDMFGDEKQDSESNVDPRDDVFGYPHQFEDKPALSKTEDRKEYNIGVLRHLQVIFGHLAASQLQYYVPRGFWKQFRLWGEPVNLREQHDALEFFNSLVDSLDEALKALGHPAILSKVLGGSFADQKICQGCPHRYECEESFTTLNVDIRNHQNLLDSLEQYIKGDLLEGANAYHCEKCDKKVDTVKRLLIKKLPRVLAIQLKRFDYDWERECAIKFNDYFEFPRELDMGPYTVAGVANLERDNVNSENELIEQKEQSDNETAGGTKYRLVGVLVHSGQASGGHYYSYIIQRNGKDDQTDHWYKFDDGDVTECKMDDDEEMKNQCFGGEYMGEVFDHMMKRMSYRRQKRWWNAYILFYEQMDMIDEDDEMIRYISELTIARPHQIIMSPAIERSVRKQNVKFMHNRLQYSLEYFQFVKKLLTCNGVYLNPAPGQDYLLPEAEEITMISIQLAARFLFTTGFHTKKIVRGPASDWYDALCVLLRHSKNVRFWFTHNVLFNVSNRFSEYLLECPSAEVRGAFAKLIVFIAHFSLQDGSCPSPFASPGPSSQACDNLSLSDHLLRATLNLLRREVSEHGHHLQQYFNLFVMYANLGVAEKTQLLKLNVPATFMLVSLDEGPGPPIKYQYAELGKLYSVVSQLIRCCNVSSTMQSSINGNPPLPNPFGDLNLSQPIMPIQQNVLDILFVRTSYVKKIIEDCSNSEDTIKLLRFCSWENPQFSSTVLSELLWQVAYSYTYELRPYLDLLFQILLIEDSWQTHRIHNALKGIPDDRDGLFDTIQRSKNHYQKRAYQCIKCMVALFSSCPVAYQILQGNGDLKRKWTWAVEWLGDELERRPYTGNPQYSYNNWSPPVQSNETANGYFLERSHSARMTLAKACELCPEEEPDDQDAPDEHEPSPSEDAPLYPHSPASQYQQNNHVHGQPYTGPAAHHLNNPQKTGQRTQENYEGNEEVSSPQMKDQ

SMILES	log2 ratio of Biotin-Ahx-Ub-VS probe labelling (UniProt O00507)	log2 ratio of Biotin-Ahx-Ub-VS probe labelling (UniProt P51784)	log2 ratio of Biotin-Ahx-Ub-VS probe labelling (UniProt Q5T2D3)	log2 ratio of Biotin-Ahx-Ub-VS probe labelling (UniProt Q8TE49)	log2 ratio of Biotin-Ahx-Ub-VS probe labelling (UniProt Q9P2H5)	log2 ratio of Biotin-Ahx-Ub-VS probe labelling (UniProt Q9UGI0)	log2 ratio of Biotin-Ahx-Ub-VS probe labelling (YOD1)
CC1CN(c2ccc(NC(=O)CCl)cc2)CC(C)O1 (stereo not drawn)	-0.0662	0.0387	-0.298	-0.392	-0.0224	-0.221	-0.123
O=C(CCl)N1CCc2[nH]c3ccccc3c2C1	-1.27 (active)	-0.429	-0.115	-0.338	-0.439	-1.68 (active)	-0.2
Cc1nc(CN2CCN(C(=O)CCl)CC2)cs1	-0.246	-0.106	-0.213	-0.382	-0.401	-0.214	-0.111
COc1ccccc1C(C)NC(=O)CCl (stereo not drawn)	-0.445	-0.212	-0.15	-0.696	-0.277	-0.788	-0.23
CC(NC(=O)CCl)c1noc(Cc2ccccc2)n1 (stereo not drawn)	-0.447	-0.0798	-0.347	-0.443	-0.534	-0.904	-0.247
Cl.Cn1nccc1C(NC(=O)CCl)c1ccccc1 (stereo not drawn)	0.249	-0.121	-0.172	-0.655	-0.154	-0.583	0.125
O=C(CCl)Nc1cccc(C(=O)N2CCSCC2)c1	-0.587	-0.172	-0.17	-0.399	0.0593	-0.309	-0.58
O=C(CCl)N1CCC(C(O)c2ccc(F)cc2)CC1 (stereo not drawn)	-0.0622	0.5	-0.0566	-0.301	0.167	-0.181	-0.00174
O=C(CCl)NC1CCC(C(F)(F)F)CC1 (stereo not drawn)	-0.728	0.104	-0.211	-0.706	0.159	-0.54	-0.348
Cl.O=C(CCl)N1CCn2cncc2C1	-0.138	-0.251	-0.246	-0.433	-0.128	-0.182	-0.133
Cc1nc(CN2CCCN(C(=O)CCl)CC2)no1.Cl	0.543	0.151	-0.111	0.0982	-0.193	0.143	0.273
CN(C)C(=O)c1ccc(NC(=O)CCl)cc1	0.0581	-0.0219	0.0298	0.182	0.102	-0.97	0.0572
COc1ccc(Cl)cc1NC(=O)CCl	-0.985	-0.276	-0.485	-0.837	-0.335	-0.741	-0.669
Cc1ccc(C)c(NC(=O)CCl)c1	-0.612	-0.335	-0.41	-0.57	-0.295	-0.449	-0.599
Cl.O=C(CCl)N1CCc2ncncc2C1	-0.362	0.0954	-0.274	-0.964	-0.288	-1.57 (active)	0.055
Cc1cnc2[nH]cc(CCNC(=O)CCl)c2c1	-0.277	0.0378	-0.197	-0.5	0.0093	-0.444	-0.097
O=C(CCl)N1CCC2(CCC(O)CC2)CC1	0.0905	0.0738	-0.238	-0.64	-0.118	-0.316	0.0256
O=C(CCl)N1CCC(O)(Cc2ccc(F)cc2)C1 (stereo not drawn)	-0.253	0.313	-0.16	-0.0913	0.0413	-0.196	0.2
CCN1C(=O)C2CN(C(=O)CCl)CCN2C1=O (stereo not drawn)	0.428	0.0433	-0.0669	-0.958	-0.223	0.112	0.177
